# Measured values taken from PubChem BioAssay AID463212 (Sanford-Burnham Center for Chemical Genomics, 2010).
# Screen size: about 330,000 compounds; about 4,400 (1.3%) were called active.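 How the source made its calls: active means growth inhibition of the mutant yeast at or above 50%; inactive means the rest.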 The sample as a whole holds a higher share of actives than the screen did.
# Assay: growth inhibition of tim23-1 ts yeast – luminescence, uHTS, primary screen (AID 463212);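 further: temperature-sensitive mutant grown at 25 °C; plate controls were DMSO-treated mutant yeast for no effect and medium wells lacking yeast for full effect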
# Settings: S. cerevisiae tim23-1 growth, BacTiter-Glo luminescence, 24 h; at 20 µM; hits give high values
row,SMILES,inhibition
1,Oc1ccc(C2Nc3cccc4cccc(c34)N2)cc1,23.4% (inactive)
2,Cc1ccc(-c2nn(C(C)(C)C)c3ncnc(N)c23)cc1,57.5% (active)
3,COc1cccc(C(=O)Nc2nc3ccc(S(C)(=O)=O)cc3s2)c1,23.6% (inactive)
4,Clc1ccc(Nc2nc(-c3cccs3)cs2)nc1,70.7% (active)
5,Cc1ccc(C(=O)OC2=CC(=O)CC(C)(C)C2)cc1,52.8% (active)
6,COc1ccc(C(=O)Nc2ccccc2C(=O)N2CCN(c3ccccc3)CC2)cc1,35.2% (inactive)
7,CC(=O)Nc1ccc(NC(=O)COC(=O)C2CCC(C(C)(C)C)CC2)cc1 (stereo not given),32.6% (inactive)
8,CC(CC(=O)N1CCN(c2ccccc2)CC1)S(=O)(=O)c1ccc2c(c1)NC(=O)CS2 (stereo not given),-6.88% (inactive)
9,Cc1nn(-c2ccccc2)c(C)c1/C=C/C(=O)OC(C)C(N)=O (stereo not given),10.4% (inactive)
10,O=C(NC1CCCCC1)c1ccc(-c2ccc(Cl)cc2)o1,45.4% (inactive)
11,N#Cc1ccccc1S(=O)(=O)N1CCN(Cc2c(O)ccc3ccccc23)CC1,21.3% (inactive)
12,O=C(O)CN(Cc1ccco1)S(=O)(=O)c1ccc(F)cc1,-1.65% (inactive)
13,Cc1ccc(CS(=O)(=O)c2ncc(Cl)c(C(=O)Nc3nnc(C)s3)n2)cc1,18.2% (inactive)
14,CCOc1ccc(C(C)NC(=O)CN2C(=O)NC3(CCCCC3)C2=O)cc1OCC (stereo not given),7.68% (inactive)
15,Cc1ccc(/C=N/NC(=O)CN2CCN(Cc3ccccc3)CC2)s1,0.916% (inactive)
16,O=C(Nc1cccc(F)c1)NC1CCCCCCC1,50.3% (active)
17,Cc1ccoc1C(=O)Nc1cccc(Oc2ccccc2)c1,77.9% (active)
18,CC(=O)Nc1ccc(Oc2ccc3c(c2)C(=O)NC3=O)cc1,-0.541% (inactive)
19,COC(=O)c1c(NC(=O)CCN2CCOCC2)sc2c1CCCC2,26% (inactive)
20,Cc1ccc(/C(N)=N/OC(=O)COc2ccc(Cl)c(C)c2)cc1,24.2% (inactive)
21,CCOc1ccc(NC(=O)CCC(=O)n2nc(C)cc2C)cc1,14.6% (inactive)
22,CCC(C)OC(=O)C(C)Oc1ccc(-c2ccccc2)cc1 (stereo not given),3.46% (inactive)
23,CCOC(=O)C1CSC(CC(=O)Nc2ccc(OCC)cc2)C(=O)N1 (stereo not given),4.52% (inactive)
24,CC(=O)N1CC(=O)N(CC(=O)Nc2ccc(Br)cc2)C1=S,10.5% (inactive)

row,SMILES,inhibition
1,O=C(COC(=O)c1ccccc1)c1ccc2c(c1)OCCO2,16.5% (inactive)
2,CC(C)(C)C(=O)/C(C#N)=C/c1ccc(O)cc1,24% (inactive)
3,COc1ccc(CNS(=O)(=O)c2cc3c4c(c2)CCN4C(=O)CC3)cc1,9.82% (inactive)
4,CN1CCN(c2nc(Nc3ccc(O)cc3)nc3ccccc23)CC1,-37.1% (inactive)
5,Cc1cccc(C)c1NC(=O)CSc1nnc(-c2ccccc2)n1Cc1ccc2c(c1)OCO2,3.97% (inactive)
6,O=S(=O)(Nc1ccc(O)c2ccccc12)c1ccc(OC(F)(F)F)cc1,28.5% (inactive)
7,COc1ccc(C(=O)O/N=C(\N)Cc2ccc(Cl)cc2Cl)cc1OC,60.3% (active)
8,COc1cnc(-c2ccccn2)nc1Oc1ccc(C(C)(C)C)cc1,41.2% (inactive)
9,COc1cccc(N2C(=O)CN(Cc3ccccc3)C2=S)c1,44.3% (inactive)
10,COC(C/C=C/C(=O)[C@@H](C)OCc1ccccc1)OC,56.2% (active)
11,Cc1ccc2c(c1)c1ncnc(N3CCc4ccccc4C3)c1n2C,51% (active)
12,O=C(N/N=C\c1cccc(Br)c1)c1ccccc1-n1cccc1,53.7% (active)
13,O=c1c(-c2ccc3c(c2)OCCO3)c(C(F)(F)F)oc2cc(O)cc(O)c12,58.2% (active)
14,CSc1ncnc2sc(C)c(C)c12,-2.76% (inactive)
15,CC(C)CNC(=O)CC(c1ccccc1)c1c(O)ccc2ccccc12 (stereo not given),11.2% (inactive)
16,COC(=O)[C@]1(C)N[C@H](c2ccc(-c3ccc(Cl)c(Cl)c3)cc2)[C@@H]2C(=O)N(C)C(=O)[C@@H]21,30.7% (inactive)
17,Cc1ccc2nc(N3CCN(C(=O)c4ccco4)CC3)sc2c1,26.4% (inactive)
18,COc1ccc(C(C[N+](=O)[O-])n2nc(C)cc2C)cc1 (stereo not given),84.7% (active)
19,O=C(COC(=O)c1ccc(O)cc1O)c1ccc2c(c1)OCCO2,59% (active)
20,Cc1ccc2nc(Nc3ccccc3O)nc(-c3ccccc3)c2c1,24.4% (inactive)
21,O=C(N/N=C/c1cccc2cccnc12)[C@H]1C[C@@H]1c1ccccc1,18.6% (inactive)
22,CC(CC(=O)N1CCN(S(=O)(=O)c2ccccc2)CC1)n1cncn1 (stereo not given),7.53% (inactive)
23,Cc1ccc(NS(=O)(=O)c2cn(C)c(=O)n(C)c2=O)c(C)c1,11% (inactive)
24,c1ccc(-c2csc(N3CCc4ccccc4C3)n2)cc1,14.4% (inactive)

row,SMILES,inhibition
1,Cc1ccccc1OCC(=O)Nc1ccc2c(c1)ncn2C,20% (inactive)
2,CCN(CC)c1ccc(NC(=O)C2CCC(CNc3c(N4CCCC4)c(=O)c3=O)CC2)c(C)c1 (stereo not given),2.65% (inactive)
3,COc1ccccc1CN1CC(C(=O)NCCc2cn[nH]c2)CCC1=O (stereo not given),11.8% (inactive)
4,Cc1cc(C)cc(NC(=O)C2CCCN2S(=O)(=O)c2cccc3cccnc23)c1 (stereo not given),47.9% (inactive)
5,CC1(C)COC(c2cccn2Cc2ccccc2Cl)=N1,2.43% (inactive)
6,O=S(=O)(Nc1ccc(-c2ccc(N3CCOCC3)nn2)cc1)c1cc(Cl)ccc1Cl,36% (inactive)
7,Cc1ccc(C(C(=O)NCC2CCCO2)N(C(=O)c2snc(C(N)=O)c2N)c2ccc(C(C)C)cc2)o1 (stereo not given),32.2% (inactive)
8,N/C(=N\OC(=O)CC1CCCCC1)c1ccccc1,56.4% (active)
9,N#C/C(=C\c1cccnc1)C(=O)Nc1ccc(SC(F)F)cc1,76.7% (active)
10,Cc1ccccc1NC(=O)COc1cccc2c1CCNC2=O,12.3% (inactive)
11,O=C1c2cccc3c([N+](=O)[O-])ccc(c23)C(=O)N1CC1CCCO1 (stereo not given),87% (active)
12,COc1cc(NS(=O)(=O)c2ccc3ccccc3c2)c2ncccc2c1,26.4% (inactive)
13,O=S(=O)(c1cccc2nonc12)N1CCN(c2cccc(Cl)c2)CC1,22.8% (inactive)
14,Cc1ccc(N=Cc2c(O)cc(C)oc2=O)c(C)c1,96.2% (active)
15,CCOC(=O)C1=C(CSc2nccn2C)NC(=O)NC1c1ccc(OC)cc1 (stereo not given),7.63% (inactive)
16,N/C(=N\OC(=O)CCc1ccccc1)c1cccnc1,18.1% (inactive)
17,O=C(O)C1CCCN(CCC=C(c2ccccc2)c2ccccc2)C1 (stereo not given),4.65% (inactive)
18,COC(=O)c1cccc(N(C(=O)CNC(=O)c2cccs2)C(C(=O)NCC2CCCO2)c2ccc(OC)c(OC)c2)c1 (stereo not given),0.773% (inactive)
19,COc1cc(OC)c(NS(=O)(=O)c2cn(C)cn2)cc1Cl,-16.4% (inactive)
20,CCOC(=O)c1c(NC(=O)c2ccc(S(=O)(=O)N(C)CC3CCCO3)cc2)sc2c1CC(C)(C)NC2(C)C (stereo not given),24% (inactive)
21,Cc1ccc(NC(=O)CSc2cccc3cccnc23)c(C)c1,19.5% (inactive)
22,Cc1nnc(NC(=O)CSc2nc(C3CCCCC3)nc3ccccc23)s1,-0.646% (inactive)
23,Oc1cccc(/C=N/Nc2ccc(Cl)nn2)c1O,24.4% (inactive)
24,Cc1ccc(-n2c(=O)c(C#N)cc3c(=O)n4ccccc4nc32)cc1C,-9.74% (inactive)

row,SMILES,inhibition
1,COc1ccc(C(=O)NC(=S)NC2CCCCC2)cc1,63.3% (active)
2,CSc1ccccc1NC(=O)c1cc(C2CC2)on1,15.5% (inactive)
3,CC(C)=C1SC(N2CCN(c3cccc(C)c3)CC2)=NC1=O,14.1% (inactive)
4,O=C(COC(=O)C1CCCCC1)Nc1ccc([N+](=O)[O-])cc1,2.5% (inactive)
5,O=C1CSC(=S)N1c1ccc(O)cc1,11.4% (inactive)
6,NC(=O)C1CCN(C(=O)c2cn(-c3ccccc3)nc2-c2cccnc2)CC1,-6.01% (inactive)
7,NC(=NC(=O)c1ccccc1)C1=C(O)CCC1=O,15.3% (inactive)
8,COc1ccc(CNC(=O)/C(C#N)=C/c2cccc(OC)c2OC)cc1,71.3% (active)
9,Cc1ccc(Oc2nc(-c3ccccn3)nc3ccccc23)cc1,63.6% (active)
10,COc1ccc(NC(=O)/C(C#N)=C\c2cc(OC)c(OCc3ccc(C(=O)O)cc3)cc2Br)cc1,20.5% (inactive)
11,COC(=O)C(C)NC(=O)COc1ccc2ccccc2c1 (stereo not given),7.67% (inactive)
12,O=C(OCc1cc2ccccc2[nH]c1=O)c1cccnc1,-4.57% (inactive)
13,O=C(COC(=O)Cc1ccc([N+](=O)[O-])cc1)NC1CCCCCC1,19.1% (inactive)
14,COc1ccc(CNC(=O)CCn2cccc2)cc1,6.47% (inactive)
15,Cc1cccc(NC(=O)Cn2cc(C(=O)c3ccco3)c3ccccc32)c1,7.71% (inactive)
16,O=C(COc1ccccc1F)Nc1nc(-c2ccccn2)cs1,28.7% (inactive)
17,O=C1N[C@@H](Cc2ccccc2)C(=O)N2[C@H]1C[C@]1(Br)c3ccccc3N(S(=O)(=O)c3ccccc3)[C@H]21,5.8% (inactive)
18,CCOC(=O)/C=C/C(=O)OCC(=O)NC(c1ccccc1)c1ccccc1,40.9% (inactive)
19,COC1=C(N2CCOCC2)C(=O)c2ccccc2C1=O,2.06% (inactive)
20,COc1ccc2c(c1)O/C(=C\c1ccccc1O)C2=O,0.978% (inactive)
21,COc1ccc(-c2n[nH]c(C)c2-c2ccccc2OC)c(O)c1,38.9% (inactive)
22,O=C(CCc1ccccc1)NNC(=O)COc1ccc(Cl)cc1,7.58% (inactive)
23,CC1CCCCC12NC(=O)N(CC(=O)N1CCN(c3ccccc3)CC1)C2=O (stereo not given),17.7% (inactive)
